Activity calls are given as the source filed them. Rule for the calls: active = hit-call score of the fitted dose curve at least 0.9, where 1 is the maximum; inactive = score below 0.9.

This assay in a line: APR_HepG2_CellLoss_72hr: Apredica 72-hour HepG2 Assay for Cell Loss (AID 2282915). As to conditions: high-content imaging. The protocol: APR_HepG2_72hr is a cell-based, multiplexed-readout assay that uses HepG2, a human liver cell line, with measurements taken at 72 hours after chemical dosing in a 384-well plate.APR_HepG2_CellLoss_72hr is one of 10 assay component(s) measured or calculated from the APR_HepG2_72hr assay. It is designed to make measurements of cell number, a form of viability reporter, as detected with fluorescence intensity signals by HCS Fluorescent Imaging technology.Data from the assay component APR_HepG2_CellLoss_72hr was analyzed into 1 assay endpoint. This assay endpoint, APR_HepG2_CellLoss_72hr, was analyzed with bidirectional fitting relative to DMSO as the negative control and baseline of activity. Using a type of viability reporter, measures of all nuclear dna for gain or loss-of-signal activity can be used to understand the viability at the cellular-level. Furthermore, this assay endpoint can be referred to as a secondary readout, because this assay has produced multiple assay endpoints where this one serves a viability function. To generalize the intended target to other relatable targets, this assay endpoint is annotated to the cell cycle intended target family, where the subfamily is proliferation.
Cells were treated with dimethyl sulfoxide (DMSO) as a solvent control at a final concentration of 0.5% v/v or with compounds in DMSO with a resulting final DMSO concentration of 0.5% v/v. Compound treatment was done at concentrations of 0.39, 0.78, 1.56, 3.12, 6.24, 12.5, 25, 50, 100, and 200 uM in duplicate on each plate. Cells were treated with compounds for 1, 24, or 72 hr. Carbonyl […] m-chloro-phenylhydrazone (CCCP) and taxol were used as positive controls for mitochondrial function and cytoskeletal stability, respectively; DMSO served as the negative control for this experiment. Cells were fixed by the direct addition of 50 uL formaldehyde in Hank's Balanced Salt Solution (HBSS) to a final concentration of 3.7%. After incubation in the fixation medium for 30 min at room temperature (293-298 K), cells were rinsed twice with HBSS and treated with cell permeabilization buffer (16 uL of 0.5% Triton X-100) for 10 min at room temperature (293-298 K) before labeling. For mitochondrial membrane potential and mitochondrial measurements, pre-fixed cells were incubated with 50 uL of MitoTracker Red CMXRos (Invitrogen) at a concentration of 250 nM for 30 min before fixation. In the remaining cases, post-fixed cells were labeled by incubation with a multiplexed mixture of primary antibodies in HBSS for 60 min at room temperature (293-298 K) to detect immunoreactivity of c-Jun (1:500), phospho-histone H3 (1:100), phospho-histone H2A.x (1:200), p53 (1:400), alpha-tubulin (1:200) and Hoechst 33342 (2 ug/mL). Cells were labeled for multiplexed imaging on two separate plates: a) Hoechst 33342, MitoTracker Red, phospho-histone H3, and alpha-tubulin, and b) Hoechst 33342, phospho-histone H2A.x, and c-Jun. A final rinse with HBSS (50 uL) was performed before analysis. The primary and secondary antibodies for the proteins were phospho-histone H3 (rabbit anti-phospho-histone H3 and FITC-donkey anti-rabbit IgG), phospho-histone H2A.x (mouse anti-phospho-histone H2A.x and FITC-donkey anti-mouse IgG), c-Jun (rabbit anti-phospho-c-Jun and Cy3-donkey anti-rabbit IgG), p53 (sheep anti-p53 and Cy5-donkey anti-sheep IgG), alpha-tubulin (mouse anti-alpha-tubulin and Cy5-donkey anti-mouse IgG). These antibodies are available as the CellCiphr HepG2 assay kit (Millipore).Digital images of each well were captured using a Cellomics ArrayScan VTI (Thermo Scientific Cellomics) (0.8 NA objective, 0.63x optical coupler, and XF-93 filter set) at 20x magnification. The images were acquired using the autofocus feature of the ArrayScan instrument, which entails the following steps. First, the camera focuses on channel 1 (Hoechst 33342), where nuclei are identified. Second, a Z offset of 1 um is used for capturing mitochondria (MitoTracker Red). […]
For `Clc1ccccc1C(c1ccccc1)(c1ccccc1)n1ccnc1`, the AC50 was 18.9 µM (active).

Turning to `Cc1oc2c(NC(=O)c3c(Cl)cccc3Cl)cccc2c1C(C)(C)O`, the result was inactive.

For `CC(C)(C)c1csc(-c2cc3cc(OCc4ccccc4CC(=O)O)ccc3o2)n1`, the molecule was classed as inactive.

With `Cc1occc1C(=O)Nc1ccc(C(=O)N2CCC(F)(F)/C(=C\C(=O)N3CCC(N4CCCCC4)CC3)c3ccccc32)cc1`, the AC50 is 12.3 µM (active).

Take `COc1cccc([C@H](O)C2CCN(CCc3ccc(F)cc3)CC2)c1OC`: the AC50 was 105 µM (active).

On to `CC[C@H](NC(=O)c1cc(F)ccc1NS(=O)(=O)c1cccc2cccnc12)c1ccccc1`, for which the AC50 was 78.4 µM (active).

Consider `Oc1ccccc1`, for which the call was inactive.

In the case of `CC1(C)NC(=O)N(c2ccc([N+](=O)[O-])c(C(F)(F)F)c2)C1=O`, the AC50 is 38.6 µM (active).

In the case of `O=C(Nc1ccc(Cl)cc1)Nc1ccc(Cl)c(Cl)c1`, the AC50 is 5.54 µM (active).

Turning to `C[C@]12CC[C@@H]3c4ccc(O)cc4CC[C@H]3[C@@H]1CC[C@H]2O`, the AC50 is 75.6 µM (active).

Turning to `CCCC(=O)OCCC(C)C`, the molecule was called inactive.

Consider `CN(C)c1ccc(C(=C2C=CC(=[N+](C)C)C=C2)c2ccc(N(C)C)cc2)cc1`, for which the concentration at half-maximal activity (AC50) was 3.23 µM (active).

As for `CCCCOC(=O)c1ccc(O)cc1`, the molecule was called inactive.

Regarding `CC(C)(C)c1cc(/C=C2\SC(N)=NC2=O)cc(C(C)(C)C)c1O`, the AC50 was 32.4 µM (active).

Take `COCC(C)OCC(C)OCC(C)O` (stereo not given): the call was inactive.

`Cc1ccc(C(C)C)cc1`: the outcome was inactive.

For the molecule `CCN(Cc1cccc(S(=O)(=O)O)c1)c1ccc(C(=C2C=CC(=[N+](CC)Cc3cccc(S(=O)(=O)O)c3)C=C2)c2ccccc2S(=O)(=O)[O-])cc1`, the molecule was classed as inactive.

Regarding `CCCCCCCCN(C)CCCCCCCC`, the molecule was called inactive.

For `O=CCCCC=O`, the result was inactive.

Take `OCCO`: the molecule was classed as inactive.

For the molecule `O=C(O)c1ccccc1-n1cc(C(=O)O)c(=O)c2cc(Nc3c(F)cc(F)cc3Cl)c(Cl)cc21`, the result was inactive.

Turning to `CCCCCCCCCCCO`, the AC50 is 107 µM (active).

Regarding `O=C(OCCCCCCOC(=O)c1ccccc1)c1ccccc1`, the molecule was classed as inactive.

As to `Cc1ccc2oc(CN(Cc3ccccc3)C(=O)Nc3c(F)cc(F)cc3F)c(-c3ccc(Cl)cc3)c2c1`, the outcome was inactive.

On to `CCN(CC)C(=O)c1cc(S(=O)(=O)Cc2ccccc2)c(N2CCC(c3ccccc3)CC2)cc1N(CC)CCN(C)C`, for which the AC50 was 2.54 µM (active).

On to `O=C=NCCCCCCN=C=O`, for which the result was inactive.

As to `CN(C)C(=O)C1(N2CCCCC2)CCN(CC[C@@]2(c3ccc(Cl)c(Cl)c3)CN(C(=O)c3ccccc3)CCO2)CC1`, the AC50 is 11.4 µM (active).

Take `O=c1[nH]sc2ccccc12`: the AC50 was 18.1 µM (active).

With `Cc1cc(F)ccc1-c1cc(N2CC[C@@H](O)[C@H]2CO)ncc1N(C)C(=O)C(C)(C)c1cc(C(F)(F)F)cc(C(F)(F)F)c1`, the AC50 is 64.7 µM (active).

On to `c1ccc2n[nH]nc2c1`, for which the result was inactive.

Turning to `CCN(Cc1cccnc1)C(=O)c1cccc(Cl)c1[C@]1(C)C(=O)N(Cc2ccc(OC)cc2OC)c2ccc(Cl)cc21`, the AC50 was 14.4 µM (active).

As for `COc1ccc2cc(S(=O)(=O)N[C@H](CC(=O)N[C@H](Cc3ccc(CN4[C@H](C)CCC[C@@H]4C)cc3)C(=O)N(C)C(C)C)c3ccc4c(c3)OCO4)ccc2c1`, the AC50 was 25.3 µM (active).

`Cc1ncc(CO)c(CO)c1O`: the call was inactive.

Regarding `O=C(O)c1ccccc1C(=O)OCc1ccccc1`, the result was inactive.

In the case of `O=C1CCC(C2CCCCC2)CC1`, the result was inactive.

On to `C[C@]12CC[C@@H]3c4ccc(O)cc4CC[C@H]3[C@@H]1CCC2=O`, for which the molecule was classed as inactive.

Turning to `O=C1c2ccccc2C(=O)N1CCc1noc(-c2ccc(CN3CCCCCC3)s2)n1`, the call was inactive.

Take `CCCOC(=O)c1cc(O)c(O)c(O)c1`: the AC50 was 8.44 µM (active).

On to `Cc1cc2c(cc1C(F)(F)F)N(C(=O)Nc1ccc(Oc3cccnc3C)nc1)CC2`, for which the AC50 was 9.35 µM (active).

In the case of `CN(C[C@@H](CC[N+]12CCC(C3CCCCC3)(CC1)CC2)c1ccc(Cl)c(Cl)c1)C(=O)c1cc(C(F)(F)F)cc(C(F)(F)F)c1`, the AC50 is 24.9 µM (active).

Source of the values: PubChem BioAssay (EPA / NIEHS).
